Data published in PubChem BioAssay AID1259343 (VanderVen Lab, College of Veterinary Medicine, Cornell …, 2017).
Among all 6,200 compounds or so, about 2,900 (47%) were called active. The set was probably picked from earlier hits. Some of the results follow. A number with no mark means an inactive call. No stated cut-off is given here; in the data, active means inhibition above about 50%; inactive means the rest.

Test: Mycobacterium tuberculosis growth inhibition, primary screen (AID 1259343)
Settings: inhibition: at 10 µM, stronger effect = higher value; outcome: 10 uM

Structure (SMILES)	inhibition
Cc1ccc(C2CC(c3cccc(F)c3)=NN2C(=O)CN2CCC(Cc3ccccc3)CC2)cc1 (stereo not given)	42.1%
O=C(O)CC1(CC(=O)Nc2cc(C(F)(F)F)cc(C(F)(F)F)c2)CCCCC1	88.4% (active)
O=C(O)CCN(Cc1ccco1)c1nc(-c2cccc(Br)c2)nc2ccccc12	2.99%
CCc1c(C)nc(-n2nc(C)cc2NC(=O)C(CC)c2ccccc2)[nH]c1=O (stereo not given)	12.6%
NC(Cc1ccc(C(F)(F)F)cc1)c1csc(Nc2cnccn2)n1 (stereo not given)	53% (active)
CNc1nnc(SCc2sc3ccccc3c2Cl)s1	48.5%
CCc1cc(=O)[nH]c(-n2nc(C)cc2NC(=O)c2cccc([N+](=O)[O-])c2)n1	102% (active)
O=C(CSc1nnc(CCn2ccc(=O)[nH]c2=O)o1)N1CCc2ccccc2C1	4.33%
Cc1cc(C(=O)O)c(C)n1C	-7.58%
N#CSc1ccc(NS(=O)(=O)c2ccc(Cl)cc2)c(Cl)c1	79.8% (active)
CCOC(=O)c1c(CC(C)C)csc1NC=C(C#N)C#N	100% (active)
O=c1c2c3c(sc2[nH]c(=S)n1CC1CCCO1)CCCC3 (stereo not given)	68.2% (active)
O=[N+]([O-])c1cccc(-c2csc(Nc3ccc(Cl)cc3)n2)c1	88.3% (active)
Cc1ccc(CN(C)C(=O)COc2ccc(O)cc2)o1	80.2% (active)
c1ccc(Cn2nnc3c(SCc4cccnc4)ncnc32)cc1	-31.8%
CCc1nc(C)c(C(=O)Nc2ccc(CCC(F)(F)F)cc2)s1	66.2% (active)
Cc1nc(SCc2nc3ccccc3o2)c2ccccc2n1	51.7% (active)
CCn1c(SCC(=O)Nc2ccc(I)cc2)nnc1-c1ccco1	10.3%
CN1CCC(CNc2ccc3ncc(-c4cccc(OC(F)(F)F)c4)n3n2)CC1	44.6%
Cc1ccc(C)c(OCc2n[nH]c(=S)o2)c1	21.7%
Cc1ccc(C2=NNC(=NCc3ccc4c(c3)OCO4)SC2)s1	18.8%
CN(Cc1cccs1)C(=O)c1cc2c(cc1O)CCCC2	67.8% (active)
CCCCC(CC)CNc1ncnc2sccc12 (stereo not given)	59.1% (active)
CCc1ccc(C2=CC(c3ccc(Br)cc3)n3nnnc3N2)cc1 (stereo not given)	76.2% (active)
Cc1oc(-c2cc3c(cc2Cl)OCO3)nc1CN(C)Cc1ccc(C(F)(F)F)cc1	46.8%
O=C(Nc1ccsc1C(=O)O)c1ccc(Br)cc1	82.5% (active)
Cc1cc(C)n2c(NCc3ccccc3)c(-c3ccc(Cl)cc3)nc2c1	51.4% (active)
c1csc(-c2nnc(CON=C3c4ccccc4-c4ccccc43)o2)c1	26.7%

Structure (SMILES)	inhibition
CC(Cc1n[nH]c(=S)o1)c1ccccc1 (stereo not given)	36.9%
CCN(CC(=O)Nc1ccc(C#N)cc1)C1CCCCC1	-29.6%
CCOC(=O)COc1ccc(C)cc1C(=O)c1cnc2c(c1)COc1ccccc1-2	61.1% (active)
CC(C)N1C(=O)C(=Cc2ccc(O)cc2)SC1=S	36.9%
O=C(O)c1cc(-c2ccccc2F)nc2cc(-c3ccccc3)nn12	71.8% (active)
Oc1cccc2c(NC(=S)NC3CC4CCC3C4)cccc12 (stereo not given)	23.4%
CCOc1ccc(-c2nc(CN3N=NC4C(=O)N(c5ccc(C)c(Cl)c5)C(=O)C43)c(C)o2)cc1 (stereo not given)	20.2%
Clc1ccc(C2C=C(c3ccc(Br)cc3)Nc3nnnn32)cc1 (stereo not given)	-26.6%
CCOc1ccc(Oc2ccc(S(=O)(=O)NC(C)CC#N)cc2)cc1 (stereo not given)	39.1%
Cn1nnc2c(Nc3ccc(Oc4ccccc4)cc3)ncnc21	53.9% (active)
Cc1ncc(COc2ccc(-c3ccc(C#N)cc3)cc2)s1	43.5%
CNc1snc(C)c1C(=O)NCc1ccc2c(c1)CCC2	39.8%
CCc1ccc(CN(C)Cc2nc(COc3ccccc3)no2)nc1	93.7% (active)
CC(C)(C)c1ccc(C2=NC(=Cc3ccc4c(c3)OCO4)C(=O)O2)cc1	-19.9%
CC(NC(=O)COc1ccc2cc(Br)ccc2c1)c1ccc(F)cc1 (stereo not given)	-32.3%
O=C(NCC(F)(F)F)c1cc(-c2ccc(Cl)cc2)n[nH]1	72.2% (active)
O=C(NCCCc1ccccc1)c1cc(=O)c(OCc2ccc(F)cc2)co1	99.9% (active)
Cn1c(=S)[nH]c2c(-c3ccccc3)csc2c1=O	20.9%
Cc1cc(=O)[nH]c(-n2nc(C)cc2NC(=O)c2ccc(C(F)(F)F)cc2)n1	98.6% (active)
Cc1nc(NC(=O)C2CC2)sc1Cc1ccccc1Cl	32.1%
CCc1ccc(N2C(=O)C3N=NN(Cc4ccc(C)cc4)C3C2=O)cc1 (stereo not given)	60.1% (active)
O=C(Cc1cc(-c2ccc(F)cc2)on1)N1CCCc2ccccc21	56.2% (active)
CCOc1ccc(Oc2ccc(NC(C)=O)cc2)cc1	-0.29%
CCc1cc(=O)[nH]c(-n2nc(C)cc2NC(=O)C2CC(=O)N(c3ccccc3)C2)n1 (stereo not given)	101% (active)
O=C(NCc1ccc(OC(F)F)cc1)c1cnccn1	85.3% (active)
COC(=O)c1ccc(NC(=O)N2CCCC(C(=O)c3sccc3C)C2)cc1 (stereo not given)	-5.44%
CSc1nc(N)nc(SCc2ccc(F)cc2)c1C#N	53.4% (active)
